From PubChem BioAssay come the findings set out here.

Active and inactive are the calls of the source.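 The calls were made as follows, unless noted: active = compound that reduces growth-factor-driven endothelial tube area in a mixed cell culture, no cutoff stated; inactive = the rest.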

A short description of test [1]: Wnt pathway potentiators raising nuclear beta-catenin – imaging, WNT3A-conditioned medium, mouse C2C12, NPC library, primary screen (AID 1117326; in the data active = nuclear beta-catenin stimulation mostly above about 4.2%, no sharp cut-off; inactive = mostly below about 10%; also: reference of the scale not given here). To be noted: stronger effect = higher value.
A short description of test [2]: stimulators of insulin release from INS-1E, primary screen, cell-based, 5 mM glucose, NPC library (AID 1117329;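 active = compound raises insulin release from rat beta cells at 5 mM glucose, no numeric limit stated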; also: reference of the scale not given here). Particulars: rat INS-1E insulin secretion, at 10 µM, stronger effect = higher value.
A short description of test [3]: growth inhibition of GSK3B-pretreated HCT116 cells – cell-based, CellTiter-Glo, 0.2 to 20 µM (AID 1117336;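 active = compounds lowering colon cancer cell viability after pretreatment blocking the GSK3B kinase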). To be noted: HCT116 viability after GSK3B inhibitor, at 20 µM, stronger effect = higher value.
The nature of test [4]: inhibition of endothelial tube formation, primary screen, imaging, VEGF stimulated, CD31 staining, tube area, NPC library (AID 1117340). To be noted: VEGF-stimulated ADSC/ECFC co-culture, at 10 µM, stronger effect = higher value.
The nature of test [5]: GLP1 release stimulators, primary, NCI-H716, NPC library (AID 1117341;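 active = compound raises GLP1 secretion from the human gut endocrine cells, with no numeric limit stated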; also: reference of the scale not given here). To be noted: NCI-H716 cells, at 10 µM, stronger effect = higher value.
A short description of test [6]: HCT116 colon cancer cell growth inhibition, primary screen, CellTiter-Glo luminescence, NPC library (AID 1117342;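 active = compounds that lower survival of HCT116 colon cancer cells in the luminescence readout, no numeric limit stated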). To be noted: at 20 µM (top of the series). For orientation: ATP-based viability assays read luminescence as a measure of living cells.
Test [7] is described as follows: reduced SW480 viability measured with CellTiter-Glo, NPC library, primary (AID 1117343;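 active = compounds that lower viability of the colon cancer cells in the luminescence readout, with no numeric limit stated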). Particulars: CellTiter-Glo luminescence; at 20 µM (top of the series).
Test [8] can be described thus: NPC library primary testing for decreased DLD-1 cell viability via CellTiter-Glo (AID 1117346;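 active = compounds that lower survival of DLD-1 colon cancer cells in the luminescence readout, no cutoff given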). Particulars: DLD-1 viability, CellTiter-Glo luminescence; at 20 µM (top of the series).

Take `c1cc2c(c(N3CCNCC3)c1)OCCO2`: the nuclear beta-catenin stimulation in test [1] (at 10 µM) was -1.4% (inactive); in test [1] (stimulation, at 2 µM), 0.7%. Also, the insulin secretion stimulation in test [2] is 1.8% (inactive). Also, in test [3], the viability decrease is -14.9% (inactive). For the same compound, the tube area decrease in test [4] was -9.4% (inactive). The GLP1 secretion stimulation in test [5] was -2.6% (inactive). In addition, in test [6], the inhibition of viability was 3.6% (inactive). The viability decrease (inhibition) in test [7] is 3.4% (active); in test [8], -7.5% (inactive).
As for `Nc1ccccc1C(=O)OCC(O)CO` (configuration not stated), the nuclear beta-catenin stimulation in test [1] (at 10 µM) is 3.1% (inactive); in test [1] (stimulation, at 2 µM), 3.4%. Further, in test [2], the insulin secretion stimulation is -1.4% (inactive). Also, the viability decrease in test [3] was -40% (inactive). Moreover, in test [4], the tube area decrease is 21.1% (inactive). Besides, in test [5], the GLP1 secretion stimulation was -1.2% (inactive). Also, in test [6], the inhibition of viability is -0.1% (inactive). Besides, the viability decrease (inhibition) in test [7] is -4.5% (inactive); in test [8] it was -4.9% (inactive).
Turning to `C1CCC(NC2CCCCC2)CC1`, the nuclear beta-catenin stimulation was 1.5% (inactive) in test [1] (at 10 µM) and 2% in test [1] (stimulation, at 2 µM). The insulin secretion stimulation in test [2] was 1.3% (inactive). Besides, the viability decrease in test [3] is -4.15% (inactive). Besides, the tube area decrease in test [4] was -1.6% (inactive). The GLP1 secretion stimulation in test [5] is 0.1% (inactive). Besides, the inhibition of viability in test [6] is 7.9% (inactive). The viability decrease (inhibition) in test [7] was -22% (inactive); in test [8], -4.45% (inactive).
As to `CC(C)(C)c1cc(O)ccc1O`, the nuclear beta-catenin stimulation in test [1] (at 10 µM) is 2.1% (inactive); in test [1] (stimulation, at 2 µM) it was 2.2%. Moreover, in test [2], the insulin secretion stimulation was 0% (inactive). Besides, the viability decrease in test [3] was 11.8% (inactive). Also, in test [4], the tube area decrease was 50.3% (active). Further, the GLP1 secretion stimulation in test [5] was -1% (inactive). Besides, in test [6], the inhibition of viability was -45.9% (inactive). Also, the results for the viability decrease (inhibition) in test [7] and in test [8] were 17.3% (inactive) and -12% (inactive), respectively.
With `CC(C)C(Br)C(=O)NC(N)=O` (configuration not stated), the nuclear beta-catenin stimulation in test [1] (at 10 µM) was 0.6% (inactive); in test [1] (stimulation, at 2 µM), 1%. Also, in test [2], the insulin secretion stimulation was -0.4% (inactive). Besides, the viability decrease in test [3] is -0.05% (inactive). Also, the tube area decrease in test [4] was 1.7% (inactive). Moreover, in test [5], the GLP1 secretion stimulation is -0.8% (inactive). Also, the inhibition of viability in test [6] is -3% (inactive). Moreover, the viability decrease (inhibition) in test [7] is 4.9% (inactive); in test [8], 1% (inactive).
For the compound `O=c1ccc2cc(O[C@@H]3O[C@H](CO)[C@H](O)[C@H](O)[C@H]3O)c(O)cc2o1`, the nuclear beta-catenin stimulation in test [1] (at 10 µM) is -0.9% (inactive); in test [1] (stimulation, at 2 µM), -0.5%. In test [2], the insulin secretion stimulation is 5% (inactive). In test [3], the viability decrease is -6.5% (inactive). The tube area decrease in test [4] is -14.5% (inactive). Besides, in test [5], the GLP1 secretion stimulation is -2.1% (inactive). For the same compound, the inhibition of viability in test [6] was 8.5% (inactive). Further, the viability decrease (inhibition) in test [7] is 13.9% (inactive); in test [8], -0.6% (inactive).
For the compound `OCCOc1ccccc1`, the nuclear beta-catenin stimulation in test [1] (at 10 µM) is 0.5% (inactive); in test [1] (stimulation, at 2 µM), 0.3%. Moreover, the insulin secretion stimulation in test [2] is -1.8% (inactive). The viability decrease in test [3] was -10.3% (inactive). Besides, in test [4], the tube area decrease was 8.6% (inactive). Moreover, the GLP1 secretion stimulation in test [5] was 3.7% (inactive). For the same compound, in test [6], the inhibition of viability was -10.6% (inactive). Also, the viability decrease (inhibition) in test [7] is 24.2% (inactive); in test [8] it was -1.2% (inactive).
`O=[N+]([O-])c1cc(I)c(O)c(I)c1`: the nuclear beta-catenin stimulation in test [1] (at 10 µM) is 18.4% (inactive); in test [1] (stimulation, at 2 µM) it was 0.7%. Besides, the insulin secretion stimulation in test [2] was 5.5% (inactive). Further, in test [3], the viability decrease was 95% (active). For the same compound, the tube area decrease in test [4] is 106% (active). Also, the GLP1 secretion stimulation in test [5] is -1% (inactive). Moreover, the inhibition of viability in test [6] is 93% (active). In addition, the figures for the viability decrease (inhibition) in test [7] and in test [8] were 101% (active) and 98.8% (active), respectively.
